TRHR enhancer: qHTS for Small Molecule Agonists and Allosteric Enhancers of Human TRH Receptor: Primary Screen for Enhancers; Thyrotropin-releasing hormone receptor (Homo sapiens), P34981; TRHR cells, fluo-8 calcium fluorescence, EC20 TRH enhancement; enhancement, % at 2 µM; 360,000 tested, 0.66% active; AID 493056, 2011; in the data active means enhancement above about 30%
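Enhancer read-out: after compound pinning and an initial kinetic agonist-mode read, an EC20 of TRH (10 nM final) was injected and fluo-8 calcium signal (Ex 480/Em 530) followed at 1 s/cycle for 100 cycles in TRHR-expressing cells.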
D1 potentiator: Potentiators of Human D1 Dopamine Receptor: qHTS; potentiation, % at 10 µM; 360,000 tested, 0.036% active; D(1A) dopamine receptor (Homo sapiens), P21728; HEK293 TREx D1 cells, calcium flux, dopamine EC20 potentiation; in the data active means potentiation above about 30%
Target sequence (P21728 whole entry, looked up): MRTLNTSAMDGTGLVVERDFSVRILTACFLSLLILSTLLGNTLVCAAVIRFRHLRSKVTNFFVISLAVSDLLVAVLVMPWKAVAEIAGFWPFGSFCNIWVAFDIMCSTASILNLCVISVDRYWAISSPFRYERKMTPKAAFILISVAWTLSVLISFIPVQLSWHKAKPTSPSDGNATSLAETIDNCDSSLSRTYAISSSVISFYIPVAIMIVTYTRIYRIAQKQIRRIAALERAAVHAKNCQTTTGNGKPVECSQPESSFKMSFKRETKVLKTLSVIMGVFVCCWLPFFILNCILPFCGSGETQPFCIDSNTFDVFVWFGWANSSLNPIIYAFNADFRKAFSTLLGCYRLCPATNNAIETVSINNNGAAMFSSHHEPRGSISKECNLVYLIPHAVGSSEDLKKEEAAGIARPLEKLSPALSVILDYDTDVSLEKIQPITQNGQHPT
D1 antag: Antagonist of Human D 1 Dopamine Receptor: qHTS; D(1A) dopamine receptor (Homo sapiens), P21728; HEK293 TREx D1 cells, calcium flux, dopamine EC80; active compounds read low; activity change, negative = inhibition, % at 10 µM; 360,000 tested, 3.2% active; in the data active means activity change below about -30%
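After overnight tetracycline induction at 30 C, force-coupled D1 HEK293 cells took up a no-wash calcium dye at room temperature. Compounds were added and monitored 180 s, and the response to EC80 dopamine was then recorded.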
TRHR agonist: qHTS for Small Molecule Agonists and Allosteric Enhancers of Human TRH Receptor: Primary Screen for Agonists | Thyrotropin-releasing hormone receptor (Homo sapiens), P34981 | TRHR cells, calcium flux fluo-8, FDSS agonist mode | activation, % at 2 µM | 360,000 tested, 0.18% active
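Agonist-mode FDSS calcium read (Ex 480/Em 530, 1 s cycles) in 1536-well TRHR cells with fluo-8 dye, after 10-cycle baseline and 23 nL compound addition; TRH at EC20 (10 nM final) added afterwards for the enhancer phase.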
D1 ag: Allosteric Agonists of the Human D1 Dopamine Receptor: qHTS | D(1A) dopamine receptor (Homo sapiens), P21728 | HEK293 T-REx D1 cells, calcium flux, agonist mode | activation, % at 2 µM | 360,000 tested, 1% active
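Agonism was scored from calcium flux recorded over 180 s (1 read/s) after pintool compound addition, following a 10-cycle baseline. Cells were inducible force-coupled HEK293 TREx D1, plated overnight at 30 C and loaded with no-wash calcium dye.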
Numbers stand for hits; i = inactive. Hits are enriched below; roughly 4.6% of the tested compounds scored in any of these assays. Unless noted, no stated cut-off is given here; in the data, active means activation above about 30%; inactive means the rest.

SMILES	TRHR enhancer	D1 potentiator	D1 antag	TRHR agonist	D1 ag
Cc1cc(OCC(=O)Nc2ccc(N3CCN(C)CC3)cc2)ccc1Cl	i	i	-83	i	i
COc1ccc(-c2noc(CSc3nnc(-c4ccccc4)n3C)n2)cc1	i	i	i	i	i
CC(=O)c1cccc(NC(=O)N2CCN(S(C)(=O)=O)CC2)c1	34	i	i	i	i
Cn1c(-c2cccc(Br)c2)cnc1NCc1ccccc1O	i	i	-35	i	i
O=C(O)CCc1ccc(-c2ccc(Br)cc2)n1-c1ccc(O)cc1	i	i	i	i	i
CCOC(=O)c1oc2ccc(S(=O)(=O)n3nc(-c4cc(OC)cc(OC)c4)cc3N)cc2c1C	i	i	i	i	i
CN(c1ccc(C(=O)N2CCCCCC2)cc1)S(=O)(=O)c1ccc(Cl)cc1	i	i	-38	i	i
CC1CCN(C(=O)CC#N)CC1	i	i	i	i	i
O=c1oc2cc(O)ccc2cc1S(=O)(=O)c1ccccc1	i	i	i	i	i
CCOCCCNC(=S)N1CCN(c2nc(-c3ccccc3)cs2)CC1	i	i	i	i	i
CCCS(=O)(=O)Nc1cc(-c2cn3ccc(C)cc3n2)ccc1C	i	58.6	i	i	i
COc1cccc(-c2nn[nH]n2)c1O	i	i	i	i	i
CSc1ccc(S(=O)(=O)N2CCC(C(=O)Nc3cccnc3)CC2)cc1	i	i	i	i	i
Cn1nc(C(=O)NCc2cccs2)c2ccccc2c1=O	i	i	-41	i	i
CCC1(c2ccc(OC)cc2)NC(=O)N(CC(=O)N2CCc3ccccc32)C1=O (stereo not given)	i	i	i	i	39
CCCCCCN(C(=O)CCCCCN1C(=O)NC(c2ccc(C(C)(C)C)cc2)C(C(=O)OCc2ccccc2)=C1C)C(C(=O)NCCCC)c1ccc(OCC(=O)OC)c(C(=O)OC)c1 (stereo not given)	i	i	i	i	i
Cc1ccc(C)c(C(=O)Nc2cc(C)nn2-c2nc(C)cc(C)n2)c1	i	i	i	i	i
Cc1nnc2ccc(N3CCN(C(=O)c4ccccc4)CC3)nn12	i	i	-62	i	i
CN(C)c1nc(N)c([N+](=O)[O-])c(NCCO)n1	i	i	i	i	i
CN(C)CCCN(C(=O)c1ccc2c(c1)CCCC2)c1nc2ccc(F)cc2s1	i	i	i	i	i
COc1cc(C)c(CN2CCN(CC(=O)Nc3ccccc3C(=O)NC3CC3)CC2)cc1OC	i	i	-30	i	i
Cc1ccc(N=C2NC(=O)S/C2=C\c2ccco2)cc1	i	i	-36	i	i
CN1CCc2nc(NC(=O)c3cccc(S(=O)(=O)N4CCc5ccccc54)c3)sc2C1	i	i	i	i	i
CCN1CCCC1CN=Cc1c(O)n(-c2ccccc2)c(=O)c2ccccc12 (stereo not given)	i	i	-78	i	i
Cc1cc(C)n(-c2ccc(C(=O)Nc3ccc(S(=O)(=O)NCc4ccco4)cc3)cc2)n1	i	i	-41	i	i
SMILES	TRHR enhancer	D1 potentiator	D1 antag	TRHR agonist	D1 ag
O=C(Cn1cnc2ccccc2c1=O)c1ccccc1	i	i	i	i	i
CCCCCC/C(=N/O)c1ccccn1	i	i	-37	i	i
CCCCNC(=O)c1nn2c(C(F)(F)F)cc(-c3ccc(OC)cc3)nc2c1Br	i	i	i	i	i
N#Cc1ccc(C(=O)NCc2ccc3c(c2)CCN3C(=O)c2ccc(F)cc2)cc1	i	i	-33	i	i
COc1ccc(C(=O)N2CCN(c3ccccn3)CC2)cc1	i	i	i	i	i
Cc1ccccc1Cn1ccc(NC(=O)c2cnn3c(C(F)(F)F)cc(-c4ccco4)nc23)n1	i	i	-56.7	i	i
CCOC(=O)C1=C(C)N=c2s/c(=C/c3ccc(OCC(=O)O)cc3)c(=O)n2C1c1ccc(SC)cc1 (stereo not given)	i	i	i	i	30
Cc1csc(C2=C(O)CN(CCc3ccccc3)C2=N)n1	i	i	-40	i	i
CCCCCCC(=O)N1C/C=C\C(c2ccc(OC)cc2)N(Cc2ccc(F)cc2)C(=O)[C@H]1Cc1ccccc1 (stereo not given in full)	i	i	-35	i	i
COc1ccc(NC(=O)c2cc(S(=O)(=O)N3CCc4ccccc43)cn2C)cc1	i	i	i	i	i
O=C(CSc1nnc2scc(-c3ccc(Cl)cc3)n12)Nc1cccc(C(F)(F)F)c1	i	i	i	i	i
COc1ccc(C(=O)CSc2nnc(Cn3cnc4ccccc43)o2)cc1	i	i	-33.7	i	i
CSC1=N/C(=C\c2ccccc2C)C(=O)S1	32	i	i	i	i
CCn1c(=N)c(C(=O)NCc2ccccc2)cc2c(=O)n3cc(C)ccc3nc21	i	i	i	i	i
Cc1ccc(NC(=O)CSc2nc3c([nH]c4ccccc43)c(=O)n2C)cc1	i	i	-33.4	i	i
CCn1nc(-c2ccccc2)c2nc3ccccc3nc21	i	i	i	i	98
COc1cc2nc(/C=C/c3ccc(N(C)C)cc3)sc2cc1SC	i	35	i	85	554
N#C/C(=N\Nc1cccc(Cl)c1)C(=O)c1ccccc1	i	i	i	i	i
COC(=O)c1nnn(-c2nonc2N)c1CSc1nnc(C)s1	i	i	i	i	i
CCC(C)(C)n1nnnc1C(c1cc(OC)c(OC)c(OC)c1)N1CCN(c2ccccc2)CC1 (stereo not given)	i	i	i	i	i
Cc1nc(-c2ccc(NC(=O)c3ccco3)cc2)cs1	i	i	i	i	i
N#Cc1c(NC(=O)COC(=O)C2CC3C=CC2C3)oc(-c2ccccc2)c1-c1ccccc1 (stereo not given)	i	i	i	i	i
CC(C)(C)OC(=O)NCCc1nnc(SCc2ccccc2)o1	i	i	i	i	i
Cc1ccc(NC(=O)CN(C)C(=O)C2COc3ccccc3O2)cc1 (stereo not given)	i	i	i	i	i
CN(C)C(CNC(=O)CCCN1C(=O)c2cccc3cccc(c23)C1=O)c1ccccc1 (stereo not given)	i	i	i	i	i
Cc1ccc(NC(=O)c2ccc(F)c(S(=O)(=O)NCCc3ccccc3)c2)cc1F	i	i	-30.2	i	i
CSCC(=O)N1CCC(Oc2cccc(C(=O)NCc3ccccn3)c2)CC1	i	i	i	i	i
CCN(CC)CCNC(=O)Cn1c(=O)c2cccn2c2ccc(F)cc21	i	i	i	i	i
Cc1oc2c(C)c(O)ccc2c(=O)c1-c1cnn(-c2ccccc2)c1	i	i	-37.0	i	i

Assay outcomes as filed in PubChem.
